Experimental data taken from PubChem BioAssay AID1030 (National Center for Advancing Translational Sciences (NCATS), 2008).
Values joined by “and” are separate entries in the source; they are usually repeats but may differ in a detail not shown here. Equal values may be shown once. Hit rate of the full screen: of about 220,000 compounds, about 16,000 (7.3%) were called active. Roughly 25% stayed inconclusive and do not appear here. The list comes from a sample in which actives are over-represented; it also holds similar structures and randomly drawn compounds. A number with no mark means an inactive call. The call rests on the fitted dose curve; in most records, active means well fitted inhibition curve with a large enough effect (not every such curve was filed as active); inconclusive means small, poorly fitted or top-dose-only effect, or another doubt; inactive means no such curve, though single readings can be large or run the other way.

What follows are compounds tested against Aldehyde dehydrogenase 1A1 (Homo sapiens) (UniProt P00352) (assay: qHTS Assay for Inhibitors of Aldehyde Dehydrogenase 1 (ALDH1A1)). Details: Purified ALDH1A1, NADH fluorescence, propionaldehyde substrate; series mostly up to 75.3 µM; activity, negative = inhibition: at the top concentration.
Potency means the concentration at half of the fitted maximal effect.
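Wherever activity, negative = inhibition is given: plate controls were no enzyme wells and a reference inhibitor.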

Sequence of Aldehyde dehydrogenase 1A1 (Homo sapiens) (P00352 whole entry, looked up): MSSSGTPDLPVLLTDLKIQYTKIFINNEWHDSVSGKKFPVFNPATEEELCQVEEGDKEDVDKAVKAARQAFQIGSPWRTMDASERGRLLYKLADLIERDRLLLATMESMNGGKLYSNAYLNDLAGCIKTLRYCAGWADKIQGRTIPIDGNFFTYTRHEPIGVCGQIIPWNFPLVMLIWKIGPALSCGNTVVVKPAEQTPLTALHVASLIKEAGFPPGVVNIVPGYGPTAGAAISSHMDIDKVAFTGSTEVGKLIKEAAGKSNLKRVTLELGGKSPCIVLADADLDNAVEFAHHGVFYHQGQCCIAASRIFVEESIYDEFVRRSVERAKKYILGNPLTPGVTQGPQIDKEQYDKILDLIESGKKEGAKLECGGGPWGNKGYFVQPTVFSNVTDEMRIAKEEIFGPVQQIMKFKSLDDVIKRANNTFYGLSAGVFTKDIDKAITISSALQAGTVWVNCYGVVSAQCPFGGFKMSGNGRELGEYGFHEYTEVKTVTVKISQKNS

In order of falling “activity, negative = inhibition” value:
1. COc1ccc(CCNC(=O)c2ccc(CS(=O)(=O)c3ccc(Br)cc3)o2)cc1OC  21.2%
2. COC(=O)COc1ccc(C2NC(=O)NC(C)=C2C(=O)NCc2ccccc2)cc1OC (stereo unspecified)  19.6%
3. Cc1[nH]c2ccccc2c1SCC(=O)Nc1nccs1  16.2%
4. CCc1nnc(NS(=O)(=O)c2ccc(NS(=O)(=O)c3ccccc3)cc2)s1  15.8%
5. COCCOC(=O)C1=C(C)Nc2nc(C)nn2C1c1ccccc1 (stereo unspecified)  12.5%
6. CC(CNC(=O)c1ccc(N)cc1)NC(=O)c1ccc(N)cc1 (stereo unspecified)  12.3%
7. CCOC(=O)C1CCc2nc3ccccc3c(=O)n21 (stereo unspecified)  12.2%
8. O=C(Nc1cccc([N+](=O)[O-])c1)Nc1ccc(Cl)cn1  11.7%
9. Nc1nc(NC(=O)/C=C/c2ccc(F)cc2)nn1-c1ccccc1  11.2%
10. CCC(=O)Nc1cc(C(F)(F)F)ccc1N1CCCC1  11.1%
11. COCCCNC(=O)c1c(F)c(F)c(F)c(F)c1F  9.81%
12. Brc1cc(/C=N/n2cnnc2)oc1Br  9.74%
13. CSc1ncccc1C(=O)OCc1ccc(Br)cc1  9.11%
14. O=C(O)CSc1nccc2ccccc12  9.04%
15. CCc1nnc(NC(=O)c2cccs2)s1  9%
16. O=C(Nc1ccc(N2CCOCC2)nc1)c1c(F)cccc1F  7.81%
17. CCN(CC)C(=O)CN(c1cccc([N+](=O)[O-])c1)S(=O)(=O)c1ccccc1  6.73%
18. CC(C)NC(=O)NC(=O)COC(=O)c1ccc(NC(=O)CC#N)cc1  6.29%
19. CSCCC(=O)N1CCCC(CNC(=O)c2ccccc2Cl)C1 (stereo unspecified)  5.62%
20. CC1CCN(CCC(=O)Nc2ccccc2)CC1  5.39%
21. CCn1cc(CN2CCCC(CNS(=O)(=O)Cc3ccccc3)C2)cn1 (stereo unspecified)  5.21%
22. COc1ccc(CC(NC(C)=O)C(=O)NC2CCN(C(=O)C3CC3)CC2)cc1OC (stereo unspecified)  5.16%
23. Cc1ccc(CCCOC(=O)C[N+]2(C)CCCCC2)cc1  5.06%
24. O=C1CC(c2ccccc2)C(=O)N1c1cccc(O)c1 (stereo unspecified)  4.81%
25. NNC(=O)C1CC(O)CN1S(=O)(=O)c1ccc(Cl)cc1 (stereo unspecified)  4.39%
26. NC(=O)C1CCN(Cc2nc3c(Br)cc(Br)cc3c(=O)[nH]2)CC1  4.31%
27. CC(C)C(=O)Nc1ccc(C(=O)NNC(=O)c2cccs2)cc1  4.21%
28. O=C(Nc1ccc(C(=O)O)cc1)/C(=C/c1ccc([N+](=O)[O-])cc1)NC(=O)c1ccccc1  3.09%
29. CCOC(=O)c1c(NC(=S)NC(=O)/C=C/c2cccs2)sc(C)c1C  3.03%
30. CC(C)(C)c1cc(P(=O)(c2ccccc2)c2ccccc2)ccc1O  2.97%
31. CCO[C@H]1OC(C(=O)N2CCCCCCC2)=C[C@@H](c2ccc(C(F)(F)F)cc2)[C@@H]1CCCO  2.63%
32. CC(=O)Oc1ccc(C)cc1N1C(=O)c2ccc(C(=O)O)cc2C1=O  2.51%
33. Cn1cnc([N+](=O)[O-])c1Nc1ccccc1O  2.48%
34. Cc1cccc(N2C(=O)c3cccnc3C2=O)c1  2.24%
35. Cc1cccc(N2C(=O)CC(SC(N)=Nc3ccccc3)C2=O)c1 (stereo unspecified)  2.23%
36. Cc1c(C=O)c2ccccc2n1CC(=O)O  2.12%
37. O=C1OCC2=C1C(c1ccccc1)CC(=O)N2c1cccc(F)c1 (stereo unspecified)  2.06%
38. CCN(CC)CCNC(=O)c1ccc(NS(=O)(=O)c2ccc3c(c2)OCCO3)cc1  1.71%
39. CCCCC/C=C\C/C=C\C/C=C\CCCCCCC(N)=O  1.39%
40. O=C(CC1NCCc2ccccc21)Nc1cccc(Cl)c1 (stereo unspecified)  1.34%
41. COC(=O)N/N=C/c1ccc(/C=N/NC(=O)OC)cc1  1.22%
42. CCC(=O)Nc1sc(C(=O)Nc2ccccc2)c(C)c1C(=O)OC  1.12%
43. CC(=O)N(CN1C(=O)C2C3C=CC(C3)C2C1=O)c1cccc(Cl)c1 (stereo unspecified)  0.697%
44. O=C1CCN(C(=S)NCCc2ccccc2)CC1  0.459%
45. CNC(=S)N1CCC(NC(=O)C(Cc2ccc(F)cc2)NC(C)=O)CC1 (stereo unspecified)  0.163%
46. Cn1cnc([N+](=O)[O-])c1Sc1n[nH]c(N)n1  0.133%
47. COc1cccc(CC2(CO)CCN(Cc3cnc(-c4cccc(C)c4)nc3)CC2)c1  -0.151%
48. O=C(Nc1nnc(Cc2ccc(Cl)cc2)s1)c1cccnc1  -0.189%
49. CC(=O)Nc1cccc(C(=O)Nc2nc(C)cs2)c1  -0.569%
50. COCCN(Cc1nc(-c2ccc(C(F)(F)F)cc2)no1)C(C)C  -1.16%
51. COc1cccc(/C=C/C(=O)Nc2ccc3c(c2)OCCO3)c1  -1.38%
52. CCOc1ccc(Nc2nc(Cc3nnc(SCC(=O)NC4CCCC4)n3C)cs2)cc1  -1.4%
53. C/C(=N/NC(=O)CCc1ccccc1)c1ccco1  -1.48%
54. COc1cccc(-c2nc3n(n2)C(c2ccccc2Cl)C(C(N)=O)=C(C)N3)c1 (stereo unspecified)  -1.6%
55. O=C(CC1SCCNC1=O)Nc1ccc(Cl)c(Cl)c1 (stereo unspecified)  -1.94%
56. C=C/C1=C/Cc2ccccc2[C@H](C[N+](=O)[O-])C(C(=O)OC)(C(=O)OC)C1  -1.98%
57. CC(=O)Nc1ccc(S(=O)(=O)N(C)c2ccc(OCC(=O)OCC(=O)N3CCCCC3)cc2)cc1  -2.1%
58. O=C(C(=O)N1CCc2ccccc2C1)c1c[nH]c2ccccc12  -2.78%
59. CN1CCN(C(=O)C2=C[C@H](c3ccc4c(c3)OCO4)C[C@H](OCc3ccc(CO)cc3)O2)CC1  -2.84%
60. O=C1COc2ccc(C(=O)COC(=O)c3cccnc3Cl)cc2N1  -2.97%
61. CCOC(=O)CSc1nnc(CNc2nc(-c3ccccc3)cs2)n1C  -3.03%
62. Cn1cc(CN2CCCC(CO)C2)c(-c2ccc(Oc3ccccc3)cc2)n1 (stereo unspecified)  -3.15%
63. CCCCC/C=C\C/C=C\CCCCCCCCCC(N)=O  -3.54%
64. CC1COc2ccccc2N1C(=O)c1cccnc1Cl (stereo unspecified)  -3.66%
65. Cc1ccc2nsnc2c1S(=O)(=O)N1CCCC1C(=O)O (stereo unspecified)  -3.73%
66. S=C(NCCc1ccccc1)N1CCCCC1  -4.74%
67. O=C(Nc1cccc(C(F)(F)F)c1)c1ccc(N2CCNCC2)c([N+](=O)[O-])c1  -4.94%
68. CS(=O)(=O)N(Cc1ccccc1Cl)c1ccc(C(=O)NCc2cccnc2)cc1  -5.16%
69. CC(Sc1nc2c([nH]c3ccccc32)c(=O)n1C)c1ccccc1 (stereo unspecified)  -5.21%
70. CC(C)(C)NC(=O)NC(=O)COC(=O)CCC1CCCCC1  -5.33%
71. Cc1ccc(S(=O)(=O)Cc2cc(-c3ccc(Cl)cc3)no2)cc1  -5.52%
72. CC(C)(C)c1nc2ccccc2c(=O)n1N1C(=O)c2ccccc2C1=O  -5.76%
73. CC1CC(C)CN(S(=O)(=O)c2ccc(C(=O)NN3CCOCC3)cc2)C1 (stereo unspecified)  -5.98%
74. COc1ccc(NS(=O)(=O)c2ccc(NC(=S)NC(=O)/C=C/c3ccc(C)cc3)cc2)nn1  -5.99%
75. COC(=O)c1cc(NC(=O)c2ccco2)ccc1N1CCOCC1  -6.16%
76. O=C(CN1C(=O)CC(c2ccccc2)S(=O)(=O)c2ccccc21)NC1CCCC1 (stereo unspecified)  -7.83%
77. CC(=O)c1c(-c2ccccc2)c2ccccc2[nH]c1=O  -7.94%
78. COc1ccc(C2CC(c3ccccc3)=NN2C(=O)COC(=O)COc2ccccc2)cc1 (stereo unspecified)  -9.93%
79. CC(C)C1=CC2=CC[C@H]3[C@](C)(C(=O)O)CCC[C@]3(C)C2CC1 (stereo partly specified)  -11%
80. Nc1ncnc(Nc2cccc(Cl)c2Cl)n1  -11.2%
81. O=C(C1=C[C@H](c2coc3ccccc3c2=O)C[C@H](OCc2ccc(CO)cc2)O1)N1CCN(Cc2ccccc2)CC1  -12.4%
82. O=C(NC(=S)Nc1ccc(NC(=O)c2cccs2)cc1)c1ccc([N+](=O)[O-])cc1  -13.7%
83. CCc1cc2cc(OC)ccc2nc1SCC(=O)Nc1cc(OC)c(OC)cc1C(=O)O  -14.1%
84. COc1ccc(-n2c(O)c(C=NCC(c3ccco3)N3CCCC3)c3ccccc3c2=O)cc1OC (stereo unspecified)  -15%
85. Cc1oc2cc([N+](=O)[O-])c(O)c([N+](=O)[O-])c2c1C(=O)c1ccc(Br)cc1  -15.7%
86. CC(CCc1ccccc1)NC(=O)c1ccc(Br)o1 (stereo unspecified)  -52.6%

CC1=C(C(N)=O)C(c2ccc3c(c2)OCO3)n2nc(-c3cccc(C)c3)nc2N1 (stereo unspecified) was tested, and the Potency was 3.55 µM (active).
With COCCCNCC(=O)Nc1sc(C)c(C)c1C(=O)OC the Potency was 11.2 µM (active).
CN(C)/C=C1\C=C(c2ccccc2)OC1=O was tested, and the Potency was 10 µM (active).
In the case of CC(=O)NC(Cc1ccc(F)c(F)c1)C(=O)NC1CCN(c2nnnn2-c2ccccc2)CC1 (stereo unspecified), the Potency is reported as 3.16 µM (active).
With N#CCC(=O)NC(=O)NCC1CC1 the Potency was 3.98 µM (active) and 1.26 µM (active).
CC(CNC(=O)c1ccc(Br)o1)NC(=O)c1ccc(Br)o1 (stereo unspecified) was tested, and the Potency was 28.2 µM (active).
With CC/C=C/C/C=C/C/C=C/CCCCCCCC(=O)OCC the Potency was 1.12 µM (active).
O=C1COc2ccc(C(=O)COC(=O)C3CC(O)CN3S(=O)(=O)c3ccc(Cl)cc3)cc2N1 (stereo unspecified) was tested, and the Potency was 5.01 µM (active).
For Cc1ccc(Oc2ccc3c(c2)C(=O)N(c2cccc4cccnc24)C3=O)cc1, the Potency was 11.2 µM (active).
In the case of CC(=O)n1cc([C@@H]2C=C(C(=O)N3CCN(Cc4ccc5c(c4)OCO5)CC3)O[C@H](OCc3ccc(CO)cc3)C2)c2ccccc21, the Potency is reported as 25.1 µM (active).
In the case of Cn1cnc([N+](=O)[O-])c1Sc1ccccc1, the Potency is reported as 11.2 µM (active).
COC(=O)c1ccccc1SC1CC(=O)N(c2cccc(C)c2)C1=O (stereo unspecified) was tested, and the Potency was 17.8 µM (active).
In the case of Oc1cc2c(cc1O)CN(C(=S)NCCc1ccc(Cl)cc1)CCC2, the Potency is reported as 15.8 µM (active) and 20 µM (active).
For O=C(CCl)N(Cc1cccc([N+](=O)[O-])c1)c1cccc(Cl)c1, the Potency was 0.158 µM (active).
For CCOC(=O)c1c(NC(=O)CSc2nnc(Cc3csc(N)n3)n2C)sc(C)c1C, the Potency was 7.94 µM (active).
For CCC1(CC)Cc2ccccc2-c2nc3ccccc3c(=O)n21, the Potency was 15.8 µM (active).
With Oc1c(C=Nc2cccc3nsnc23)ccc2ccccc12 the Potency was 2.82 µM (active).
With CCc1nnc(NS(=O)(=O)c2ccc(NC(=S)NC(=O)c3cccs3)cc2)s1 the Potency was 25.1 µM (active).
With NS(=O)(=O)c1ccc(NC(=S)NNC(=O)c2cccs2)cc1 the Potency was 12.6 µM (active).
CCc1nnc(NS(=O)(=O)c2ccc(NC(=S)NC(=O)/C=C/c3cccs3)cc2)s1 was tested, and the Potency was 12.6 µM (active).
